Compound activity: PubChem BioAssay, The Scripps Research Institute Molecular Screening Center
An excerpt weighted towards active compounds, which were near 2% of everything screened.
CHRM4 antagonist: CHRM4 antagonism in calcium assay. hit rate 0.73% among 360,000. CHO-hM4 cells, ACh EC80, Fluo-8 calcium fluorescence. inhibition, % at 3 µM;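 active = inhibition above its plate's cutoff, the mean inhibition of sample wells plus 3 SD, cut at about 27% in these data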
Target sequence (P08173 whole entry, looked up): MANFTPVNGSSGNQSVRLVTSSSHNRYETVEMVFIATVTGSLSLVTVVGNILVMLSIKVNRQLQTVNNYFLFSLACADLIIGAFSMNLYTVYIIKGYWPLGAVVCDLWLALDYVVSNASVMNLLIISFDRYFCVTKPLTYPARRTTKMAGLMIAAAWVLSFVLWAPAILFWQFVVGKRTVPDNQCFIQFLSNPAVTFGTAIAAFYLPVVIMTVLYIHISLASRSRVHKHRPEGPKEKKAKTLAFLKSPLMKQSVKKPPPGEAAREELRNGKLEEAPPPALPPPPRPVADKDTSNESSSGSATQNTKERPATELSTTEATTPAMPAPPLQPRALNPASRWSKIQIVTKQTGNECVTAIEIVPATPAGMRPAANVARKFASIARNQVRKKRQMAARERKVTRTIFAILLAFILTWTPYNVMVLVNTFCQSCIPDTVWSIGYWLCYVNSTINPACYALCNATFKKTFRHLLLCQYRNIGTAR
CHRM4 PAM: positive allosteric modulators of human muscarinic M4 receptor; P08173; CHO-K1 hM4/Gqi5, Fluo-8 calcium fluorescence, ACh EC20; 0% = ACh EC20, 100% = maximal ACh; activation, % at 3 µM; hit rate 0.4% among 360,000; AID 624126;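 active = activation above its plate's cutoff, the mean activation of sample wells plus 3 SD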
CHO-K1 Ca antag: counter-screen for M1 antagonists: effect in parental CHO-K1 cells. ATP-induced calcium, Fluo-8 fluorescence. inhibition, % at 3 µM. hit rate 0.6% among 360,000. AID 602250;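 active = inhibition above a per-plate cutoff, the plate's mean sample inhibition plus 3 SD, cut at about 24% in these data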
M4 ag: agonists of human muscarinic M4 receptor (CHRM4) | P08173 | CHO-K1 hM4/Gqi5, Fluo-8 calcium fluorescence; vehicle 0%, full acetylcholine response 100% | activation, % at 3 µM | hit rate 0.14% among 360,000;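 active = activation above the run mean over all test wells plus 3 SD, cut at about 32% in these data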;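 also: peak over basal fluorescence ratio per well then scaled between controls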
CHO-K1 Ca PAM: counter-screen for M1 PAMs: effect in parental CHO-K1 cells | ATP EC20, Fluo-8 calcium fluorescence; 0% at ATP EC20, 100% at ATP max | activation, % at 3 µM | hit rate 0.02% among 360,000 | AID 602247;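 active = activation above the run cutoff, the mean activation of all test compounds plus 3 SD, cut at about 40% in these data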;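 also: peak over basal fluorescence ratio in a 140 s read after ATP addition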
M1 ag parental: M1 agonist counterscreen hit in parental CHO-K1 cells. Fluo-8 calcium fluorescence; scaled to maximal ATP response, vehicle zero. activation, % at 3 µM. hit rate 0.48% among 360,000. AID 602248; in the data active = activation above about 15%;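 also: untransfected CHO-K1 host cells lacking M1 receptor as counterscreen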
Each line names hits and unclear results; the compound was inactive in the other large screens.

COc1ccc(NC(=O)CS(=O)CC(=O)Nc2ccc(OC)c(OC)c2)cc1 (centres undefined)	CHRM4 PAM 30.4
CNC(=S)NNC(=O)c1sc(-c2cc(C)on2)nc1C	none
O=C(Nc1ccc(Cl)c(Cl)c1)Nc1ccon1	none
CCOC(=O)c1ccc(NC(=O)Nc2nc3ccccc3s2)cc1	CHRM4 antagonist 61
COC(=O)c1ccc2[nH]c(C)cc(=O)c2c1	CHRM4 antagonist 55
CCOc1ccc(NC(=O)CSc2nc3cc(C(=O)NCC4CCCO4)ccc3c(=O)n2CC2CCCO2)cc1 (centres undefined)	none
CC(C)(C)NC(=O)CN(Cc1ccc2c(c1)OCO2)C(=O)CNS(=O)(=O)c1ccc(F)cc1	CHRM4 PAM 45
COc1ccc(OS(=O)(=O)c2c(C)noc2C)cc1	none
O=C1CC(c2ccsc2)Sc2ccccc2N1 (centres undefined)	M1 ag parental 20.2
CCCCCCCCCn1ccc(=N)cc1	CHRM4 antagonist 30.3
O=C(c1cc(COc2cccc3cnccc23)on1)N1CCCC(CCCO)C1 (centres undefined)	M1 ag parental 21.9
CC(C)(C)NC(=O)CCN(/N=C/c1ccccc1F)C1=NS(=O)(=O)c2ccccc21	none
CCOc1ccc(C(=O)OCC(=O)NC2CCCC2)cc1OCC	none
O=C(CNC(=O)c1ccco1)NCC(=O)OCc1cccc(Cl)c1	CHRM4 PAM 44
CCCCNc1c(-c2cccc(-c3cc(C(C)=O)cs3)c2)nc2ccc(C)cn12	none
Cc1ccc2nc(NC(=O)c3ccc(N4C(=O)CCC4=O)cc3)sc2c1	none
O=C(N/N=C/c1ccc(OCc2ccc(F)cc2)cc1)c1ccccc1	CHRM4 PAM 20
CCCCCCCCCCOC(=O)Cn1c(COc2ccc(Cl)cc2)[n+](C)c2ccccc21	none
CCOc1ccc2[nH]c3c(N4CCc5ccccc5C4)ncnc3c2c1	none
Oc1ccccc1CNc1ccc(Br)cn1	CHRM4 antagonist 32.5
COCCNC(=O)C(c1ccc(C)cc1)N(C(=O)CCC(=O)Nc1ccccn1)c1ccc(F)cc1 (centres undefined)	none
O=C(NCc1ccc(Cl)cc1)c1ccc(Cl)cc1[N+](=O)[O-]	none
CCCOc1ccc(C(=O)NC(=S)NNC(=O)c2c(-c3ccccc3)noc2C)cc1	M4 ag 32.2, M1 ag parental 32.7
Cc1ccc2c(c1)nnn2C1CCN(S(=O)(=O)c2ccc(C(=O)O)cc2)CC1	none
FC(F)(F)c1cc(Cl)c2nc(-c3ccc(Cl)cc3)c(Cc3ccsc3)n2c1	CHO-K1 Ca antag 31
CCN(CC)S(=O)(=O)c1cccc(NC(=S)NC(=O)/C=C/c2ccc(S(=O)(=O)N3CCOCC3)cc2)c1	CHO-K1 Ca antag 26.6
O=C(CN1C(=O)NC2(CCCc3ccccc32)C1=O)c1ccc(Br)cc1 (centres undefined)	none
Cc1c2cnn(CC(=O)NCCN3CCOCC3)c(=O)c2c(C)n1Cc1ccc(F)cc1	none
COCCNc1nnc(SCC(=O)NNC(=O)c2ccccc2)s1	CHRM4 PAM 19
Cc1ccc(OC(C)C(=O)N=Nc2c(O)[nH]c3ccc([N+](=O)[O-])cc23)cc1 (centres undefined)	none
S=c1[nH]nc(CN2CCCC2)n1Cc1ccccc1	CHO-K1 Ca antag 34.1
Cc1ccc(-c2nc(CS(=O)CC(=O)NCc3ccc(Cl)cc3)c(C)o2)cc1 (centres undefined)	none
O=C(N/N=C/c1cccc2cccnc12)c1ccccc1O	CHRM4 antagonist 35.1
O=C(O)c1cccc(Nc2nc(Nc3ccccc3)nc(N3CCCC3)n2)c1	CHRM4 PAM 25
O=C(C1CCN(S(=O)(=O)c2cc(Cl)ccc2Cl)CC1)N1CCCC1	none
O=C(c1ccc([N+](=O)[O-])o1)N1CCN(c2nc3c(F)cc(F)cc3s2)CC1	CHO-K1 Ca antag 24
O=C1SCCC1NS(=O)(=O)c1ccc([N+](=O)[O-])cc1 (centres undefined)	none
COCCNC(=O)C(c1ccc(F)cc1)N(C(=O)CCC(=O)Nc1ccccn1)c1ccc(C)cc1 (centres undefined)	CHRM4 PAM 30
Cc1ccc(NC(=O)Cc2nn(C)c(=O)c3ccccc23)cc1F	CHRM4 antagonist 33
O=[N+]([O-])c1ccc(N=Nc2c(Cl)cc(O)cc2Cl)cc1	CHO-K1 Ca antag 39.5, M1 ag parental 17.4
COc1ccc2[nH]cc(CCNS(=O)(=O)c3ccc(C)cc3)c2c1	M1 ag parental 26
COc1ccc(NC(=O)CS(=O)CC(=O)Nc2cc(Cl)ccc2OC)cc1 (centres undefined)	none
Cc1ccc2c(c1)cc(C(=O)N[C@@H](Cc1ccccc1)C(=O)O)n2C	none
Cc1ccc2cc(C#N)c(SCC(=O)NNC(=O)Cc3ccccc3)nc2c1	CHO-K1 Ca antag 25
Cc1ccc(C(=O)OCC(=O)c2c[nH]c3ccccc23)cc1S(=O)(=O)N1CCOCC1	none
O=C(CCNC(=O)c1ccc([N+](=O)[O-])cc1)NNC(=O)c1ccccc1F	CHRM4 PAM 26.0
OC(COc1cccc2ccccc12)CN1CCN(c2cccc(Cl)c2)CC1 (centres undefined)	M1 ag parental 21
COc1c(F)c(F)c(C(=O)Nc2ccccc2N2CCN(C(=O)C(C)C)CC2)c(F)c1F	none
Cc1cc(C(=O)NCc2ccc3c(c2)OCO3)ccc1[N+](=O)[O-]	M1 ag parental 22.5
Cn1nc(CC(=O)Nc2ccc3c(c2)OCCO3)c2ccccc2c1=O	CHO-K1 Ca antag 27
Cc1ccc(S(=O)(=O)N2CCC(c3nc4c(nnn4Cc4ccccc4)c(=O)[nH]3)CC2)cc1	CHRM4 antagonist 75
COc1ccc(-c2csc(NC(=O)c3ccccc3NS(=O)(=O)c3ccc(F)c(F)c3)n2)cc1	M1 ag parental 15
CCOc1cccc(C2/C(=C(/O)c3ccc4c(c3)CC(C)O4)C(=O)C(=O)N2Cc2cccnc2)c1 (centres undefined)	none
CCCOc1ccc(Br)cc1/C=N/NC(=O)c1cc(OC)c(OC)c(OC)c1	CHRM4 PAM 28.5
Cc1ccc(N(CC(=O)NCc2ccco2)C(=O)CNS(=O)(=O)c2ccccc2)c(C)c1	none
CC1(C)CC(=O)C(C(c2ccncc2)C2C(=O)CC(C)(C)CC2=O)C(=O)C1	none
CCn1c(P(C)(=O)O)nc2cc(NC(=O)c3ccccc3Cl)ccc21	CHO-K1 Ca antag 24
N#C/C(=C/c1ccc(N2CCOCC2)o1)C(=O)Nc1ccccc1	M4 ag 54, M1 ag parental 61
O=S1(=O)CC(N2CCN(CC3CC3)CC2)CN1C1CCCC1 (centres undefined)	CHO-K1 Ca antag 26.1
Cc1ccc(/C=C(\NC(=O)c2ccccc2)C(=O)NCCN2CCOCC2)o1	CHO-K1 Ca antag 24
CC(=O)c1sc(Nc2ccc(Oc3ccccc3)cc2)nc1C	CHRM4 antagonist 34
COc1ccc(-c2noc(CN(C)Cc3ccc(C)o3)n2)cc1	none
Cc1cc(N/C(=N\S(=O)(=O)c2ccc(F)cc2F)c2ccccc2)no1	CHRM4 PAM 20
CN(C)Cc1cc(C(F)(F)F)ccc1C(O)(c1ccccc1)c1ccccc1	CHRM4 antagonist 57
